# Data: PubChem BioAssay (Tox21)
# A number with no mark means an inactive call. Records with an inconclusive call do not appear. Where a call stands in place of a potency, no number is given. Activity calls are given as the source filed them. Unless noted, the call rests on the fitted dose curve; in most records, active means well fitted curve in the direction sought with a large enough effect in the repeat runs; inconclusive means weak or mixed curves; inactive means no such curve, though single readings can be large; an effect the other way counts as inactive or inconclusive.
# Columns and labels:
# [1] = qHTS assay to identify small molecule antagonists of the estrogen related receptor (ERR) signaling pathway from Tox21 library - cell viability counter screen (AID 1224834); further: nearly all actives have a fitted effect of over 30% in size
# How it was run: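 CellTiter-Fluor fluorescence, read after 30 min at 37 C, measures viability of ERR cells. Cells plated at 2,000/well and incubated 6 h before pin-tool compound addition, then exposed 17.5 hours at 37 C.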
# [2] = target: Luciferin 4-monooxygenase (Photinus pyralis) (UniProt P08659); assay: qHTS assay to identify small molecule inhibitors of firefly luciferase (AID 1224835); further: nearly all actives have a fitted effect of over 25% in size; further: potency means the concentration at half of the fitted maximal effect
# Sequence of Luciferin 4-monooxygenase (Photinus pyralis) (P08659 whole entry, looked up): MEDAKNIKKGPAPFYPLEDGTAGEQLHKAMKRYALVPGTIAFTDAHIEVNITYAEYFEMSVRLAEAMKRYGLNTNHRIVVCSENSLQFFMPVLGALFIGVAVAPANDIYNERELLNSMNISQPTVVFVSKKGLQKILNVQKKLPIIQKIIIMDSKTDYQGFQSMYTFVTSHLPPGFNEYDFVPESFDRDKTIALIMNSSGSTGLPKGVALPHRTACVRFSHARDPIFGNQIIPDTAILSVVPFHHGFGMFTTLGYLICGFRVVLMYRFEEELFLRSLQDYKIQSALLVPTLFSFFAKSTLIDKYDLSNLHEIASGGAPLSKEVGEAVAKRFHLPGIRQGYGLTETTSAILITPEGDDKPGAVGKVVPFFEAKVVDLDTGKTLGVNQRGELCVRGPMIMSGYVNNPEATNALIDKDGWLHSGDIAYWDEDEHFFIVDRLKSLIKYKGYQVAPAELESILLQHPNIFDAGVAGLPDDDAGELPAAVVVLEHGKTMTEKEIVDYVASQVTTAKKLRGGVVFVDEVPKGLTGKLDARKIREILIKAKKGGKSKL
# How it was run: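 Inhibition of purified Photinus luciferase is measured by luminescence. Substrate levels (D-luciferin, ATP) sit at their KM values. Each compound is tested in a concentration series.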
# [3] = qHTS assay to identify small molecule agonists of the constitutive androstane receptor (CAR) signaling pathway - cell viability counter screen (AID 1224836); further: nearly all actives have a fitted effect of over 45% in size
# How it was run: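 Double-stable HepG2 hepatoma cells (hCAR plus CYP2B6-2.2kb) are treated for 23 h at 37 C with test compounds in 15-point concentration series. PK11195 at 0.75 uM final is co-added. Cell viability is quantified by CellTiter-Fluor.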
# [4] = qHTS assay to identify small molecule antagonists of the constitutive androstane receptor (CAR) signaling pathway - cell viability counter screen (AID 1224837); further: nearly all actives have a fitted effect of over 45% in size
# How it was run: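 Cytotoxicity counter-screen: CellTiter-Fluor fluorescence after 23 h compound exposure (15-point qHTS) in double-stable HepG2-CYP2B6-hCAR cells, with 50 nM CITCO added.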
# [5] = target: Nuclear receptor subfamily 1 group I member 3 (Homo sapiens) (UniProt Q14994); assay: qHTS assay to identify small molecule antagonists of the constitutive androstane receptor (CAR) signaling pathway (AID 1224838);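 further: HepG2 cells stably expressing hCAR with CYP2B6 luciferase reporter stimulated by CITCO; nearly all actives have a fitted effect of over 40% in size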
# Sequence of Nuclear receptor subfamily 1 group I member 3 (Homo sapiens) (Q14994 whole entry, looked up): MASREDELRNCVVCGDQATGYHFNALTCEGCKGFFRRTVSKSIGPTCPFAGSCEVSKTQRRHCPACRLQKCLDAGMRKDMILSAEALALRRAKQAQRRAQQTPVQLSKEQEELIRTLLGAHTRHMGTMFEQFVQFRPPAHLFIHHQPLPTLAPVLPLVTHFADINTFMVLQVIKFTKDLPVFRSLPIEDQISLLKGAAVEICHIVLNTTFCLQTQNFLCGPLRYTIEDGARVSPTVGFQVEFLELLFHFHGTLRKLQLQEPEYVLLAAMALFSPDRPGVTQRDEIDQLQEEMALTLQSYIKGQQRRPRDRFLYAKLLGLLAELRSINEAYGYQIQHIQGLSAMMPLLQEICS
# How it was run: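 Antagonism measured as luciferase signal (ONE-Glo, 30 min, room temperature) in CAR-stimulated cells: HepG2-CYP2B6-hCAR double-stable line exposed 24 hr at 37 C to compound in a 15-point series plus 50 nM CITCO.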
# [6] = target: Nuclear receptor subfamily 1 group I member 3 (Homo sapiens) (UniProt Q14994); assay: qHTS assay to identify small molecule agonists of the constitutive androstane receptor (CAR) signaling pathway (AID 1224839); further: nearly all actives have a fitted effect of over 15% in size; further: potency means the concentration at half of the fitted maximal effect;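 on activation: HepG2 cells stably carrying human CAR and a CYP2B6 luciferase reporter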
# How it was run: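 Readout: firefly luciferase luminescence via ONE-Glo. System: HepG2 double-stable for hCAR and CYP2B6-2.2kb. Conditions: 15-point compound titration, PK11195 at 0.75 uM final, 24 h incubation.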
# [7] = qHTS assay to identify small molecule antagonists of the estrogen related receptor signaling pathway with the pleiotropic PPARgamma coactivator (PGC) from Tox21 10K library - cell viability counter screen (AID 1224840; active means well fitted cell-killing curve with a large enough effect in the repeat runs, not every such curve was filed as active; further: nearly all actives have a fitted effect of over 40% in size)
# How it was run: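 Counter-screen for cytotoxicity: after 17.5 h compound exposure at 37 C, CellTiter-Fluor reagent added to PGC/ERR cells for 30 min and fluorescence read. Cells were seeded at 2,000 per well 6 h before dosing.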
# [8] = qHTS assay to identify small molecule agonists of the hypoxia (HIF-1) signaling pathway - cell viability counter screen (AID 1224844; calls by dose curve; further: nearly all actives have a fitted effect of over 50% in size)
# How it was run: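 Cytotoxicity measured by CellTiter-Glo ATP luminescence in the wells also read for beta-lactamase signal. Cells were HRE-bla ME-180 (2,000/well, 0.5% dialyzed FBS), exposed to compounds for 17 h at 37C.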
# [9] = qHTS assay to identify small molecule agonists of H2AX (AID 1224845; active means well fitted activation curve with a large enough effect in the signal ratio in the repeat runs, not every such curve was filed as active; the % refers to the signal ratio)
# How it was run: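 Phospho-H2AX Ser139 measured by HTRF (ex 320 nm; em 665 and 620 nm) after 24 hr antibody incubation. Compounds, 15 concentrations, 0.76% DMSO, were applied to CHO-K1 cells for 3hr at 37C before lysis.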
# [10] = qHTS assay to identify small molecule agonists of the hypoxia (HIF-1) signaling pathway (AID 1224846; active means well fitted activation curve with a large enough effect in the signal ratio in the repeat runs, not every such curve was filed as active; the % refers to the signal ratio)
# How it was run: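 Compounds added to ME-180 cells carrying hypoxia-response-element beta-lactamase reporter (0.5% dialyzed FBS, 5 h preplating), 17 h at 37C; agonist activity detected by CCF4-AM B/G FRET read-out.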
# [11] = qHTS assay to identify small molecule agonists of H2AX - cell viability counter screen (AID 1224847; calls by dose curve;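 further: wild-type CHO-K1 cells; top concentration of the series differs between compounds; nearly all actives have a fitted effect of over 30% in size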)
# How it was run: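 For this counter screen, overnight-attached CHO-K1 cells received test compounds (15 concentrations, 0.76% DMSO final); 3 hr later at 37C, CellTiter-Glo reagent was added and luminescence recorded after 30 min at room temperature.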
# [12] = qHTS RealTime-Glo MT Cell Viability Assay in HepG2 cells - 24 hour (AID 1224867); further: nearly all actives have a fitted effect of over 50% in size
# How it was run: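 Compound treatment began 5 h after plating HepG2 cells (600/well) with NanoLuc luciferase and prosubstrate. Plates stayed at 37 C for 40 h; luminescence was captured at six time points, 0 h through 40 h.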
# [13] = qHTS RealTime-Glo MT Cell Viability Assay in HEK293 cells - 32 hour (AID 1224868); further: top concentration of the series differs between compounds; nearly all actives have a fitted effect of over 50% in size
# How it was run: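 Quantitative high-throughput screen of the Tox21 10K library in HEK293: cells and RealTime-Glo reagents plated together, compound added at 5 h, luminescence monitored through 40 h at 37 C.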
# [14] = qHTS RealTime-Glo MT Cell Viability Assay in HepG2 cells - 40 hour (AID 1224870); further: nearly all actives have a fitted effect of over 50% in size
# How it was run: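 Real-time viability: cells seeded at 600 per well together with NanoLuc and cell-permeant prosubstrate, compounds added after 5 h incubation. Luminescence tracked at 0, 8, 16, 24, 32 and 40 h of exposure.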
# [15] = target: Thyrotropin receptor (Homo sapiens) (UniProt P16473); assay: qHTS assay to identify small molecule agonists of the thyroid stimulating hormone receptor (TSHR) signaling pathway (AID 1224843; calls by dose curve; further: nearly all actives have a fitted effect of over 45% in size)
# Sequence of Thyrotropin receptor (Homo sapiens) (P16473 whole entry, looked up): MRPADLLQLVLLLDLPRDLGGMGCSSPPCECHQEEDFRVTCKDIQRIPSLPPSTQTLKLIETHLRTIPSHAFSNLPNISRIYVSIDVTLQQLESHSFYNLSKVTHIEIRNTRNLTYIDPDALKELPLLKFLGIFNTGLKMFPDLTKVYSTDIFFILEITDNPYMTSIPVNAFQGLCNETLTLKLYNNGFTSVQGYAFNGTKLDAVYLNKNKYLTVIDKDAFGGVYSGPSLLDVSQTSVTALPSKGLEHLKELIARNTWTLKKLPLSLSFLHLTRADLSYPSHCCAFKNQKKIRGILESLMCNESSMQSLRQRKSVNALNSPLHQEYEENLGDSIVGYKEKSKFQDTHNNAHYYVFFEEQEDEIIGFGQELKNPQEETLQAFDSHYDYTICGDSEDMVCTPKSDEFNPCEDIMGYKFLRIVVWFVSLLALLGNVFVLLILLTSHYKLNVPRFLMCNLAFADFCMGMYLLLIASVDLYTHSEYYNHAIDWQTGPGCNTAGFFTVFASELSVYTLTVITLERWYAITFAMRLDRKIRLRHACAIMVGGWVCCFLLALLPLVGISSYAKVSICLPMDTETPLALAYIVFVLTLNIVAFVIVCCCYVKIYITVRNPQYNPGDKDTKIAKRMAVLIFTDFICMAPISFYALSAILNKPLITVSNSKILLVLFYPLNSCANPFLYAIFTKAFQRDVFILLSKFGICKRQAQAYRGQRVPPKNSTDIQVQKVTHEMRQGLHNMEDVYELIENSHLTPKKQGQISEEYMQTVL
# How it was run: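 A cell-based cAMP HTRF format was run in TSHR-transfected HEK293 cells, 800 per well. Treatment: 30 min, room temperature. Detection: 1 h with labelled cAMP and anti-cAMP cryptate. Concentration-response over 15 points, three replicates.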
# [16] = A CellTox Green Cytotoxicity Assay to monitor cytotoxicity in HEK293 cells - 0 hour (AID 1224869); further: nearly all actives have a fitted effect of over 50% in size
# How it was run: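 Fluorescence from a DNA-binding dye excluded by viable cells was measured repeatedly in the same HEK293 wells (600 cells/well) during continuous compound exposure at 37 C. Each assay gives one read point: 0, 8, 16, 24, 32 or 40 h.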
# [17] = qHTS assay to identify small molecule agonists of the estrogen related receptor signaling pathway with the pleiotropic PPARgamma coactivator (PGC) from Tox21 10K library (AID 1224842); further: nearly all actives have a fitted effect of over 15% in size
# How it was run: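 Luminescence from One-Glo (30 min, room temperature) measured after PGC/ERR cells had 18 h at 37 C with pinned compound (23 nL in DMSO). Cells had been seeded at 2,000 per well and pre-incubated 6 h.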
# [18] = qHTS assay to identify small molecule agonists of the estrogen related receptor (ERR) signaling pathway from Tox21 library (AID 1224849; calls by dose curve; further: nearly all actives have a fitted effect of over 15% in size); conditions: ERR reporter cell line, ONE-Glo luciferase, 18 h; at 92.4 µM (top of the series) unless noted
# How it was run: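 Luminescent agonist read-out (One-Glo, 30-minute room-temperature incubation) following 18-hour compound treatment at 37 C of the ERR cell line, which had been plated 6 hours before dosing.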
# [19] = qHTS assay to identify small molecule antagonists of the estrogen related receptor signaling pathway with the pleiotropic PPARgamma coactivator (PGC) from Tox21 10K library (AID 1224841; call rule not given here)
# How it was run: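 Luminescence (One-Glo, 30 min at room temperature) after 18 h compound treatment at 37 C of PGC/ERR reporter cells plated at 2,000 cells/well and settled 6 h beforehand.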
Compound,Potency [1],Potency [2],Potency [3],Potency [4],Potency [5],Potency [6],Potency [7],Potency [8],Potency [9],outcome [10],Potency [11],Potency [12],Potency [13],Potency [14],Potency [15],Potency [16],outcome [17],"activity change, positive = activation [18] [%]",Potency [19]
N#CC(Cl)(Cl)Cl,inactive,inactive,inactive,inactive,inactive,inactive,inactive,inactive,inactive,inactive,inactive,inactive,inactive,inactive,–,–,–,–,–
CC(=O)CC(c1ccc(Cl)cc1)c1c(O)c2ccccc2oc1=O (stereo not given),inactive,inactive,inactive,inactive,inactive,inactive,inactive,inactive,–,inactive,–,inactive,inactive,inactive,inactive,–,–,–,–
CCOP(=S)(OCC)SCSc1ccc(Cl)cc1,inactive,inactive,inactive,inactive,inactive,27.3 µM (active),inactive,inactive,–,inactive,–,inactive,inactive,inactive,–,inactive,–,–,–
O=C(NCO)NCO,inactive,inactive,inactive,inactive,inactive,inactive,–,inactive,inactive,inactive,inactive,inactive,inactive,–,inactive,inactive,–,–,–
COc1cc2c(cc1OC)[C@@]13CCN4CC5=CCO[C@H]6CC(=O)N2[C@H]1[C@H]6[C@H]5C[C@H]43,inactive,inactive,inactive,inactive,inactive,inactive,inactive,inactive,inactive,inactive,inactive,inactive,inactive,inactive,–,inactive,–,–,–
O=C(Cc1ccccc1)OCc1ccccc1,inactive,20.2 µM (active),inactive,inactive,inactive,inactive,inactive,inactive,inactive,–,inactive,inactive,inactive,–,inactive,inactive,–,–,–
ClC(Cl)C(Cl)Cl,inactive,inactive,inactive,inactive,inactive,inactive,inactive,inactive,inactive,inactive,inactive,inactive,inactive,inactive,–,–,–,–,–
COC(=O)c1ccccc1S(=O)(=O)NC(=O)Nc1nc(C)cc(C)n1,inactive,inactive,inactive,inactive,inactive,inactive,–,inactive,inactive,inactive,inactive,inactive,inactive,inactive,inactive,inactive,–,–,–
NC(=S)C(N)=S,inactive,inactive,inactive,inactive,inactive,inactive,–,inactive,inactive,inactive,inactive,inactive,inactive,inactive,–,inactive,inactive,-20.6,–
CCC1(c2ccccc2)C(=O)N=C(O)NC1=O (stereo not given),inactive,inactive,inactive,inactive,inactive,inactive,inactive,inactive,inactive,inactive,inactive,inactive,inactive,inactive,–,inactive,–,–,–
CC(C)(C)C(=O)C(Oc1ccc(Cl)cc1)n1cncn1 (stereo not given),inactive,inactive,inactive,inactive,inactive,inactive,–,inactive,inactive,–,inactive,inactive,–,inactive,–,inactive,–,–,–
CCc1cc2c(s1)-n1c(C)nnc1CN=C2c1ccccc1Cl,inactive,inactive,inactive,inactive,–,inactive,inactive,inactive,inactive,inactive,inactive,inactive,–,inactive,–,–,inactive,–,inactive
O=C(Nc1ccccc1)c1ccccc1I,inactive,inactive,inactive,inactive,–,61.1 µM (active),inactive,inactive,inactive,inactive,–,inactive,inactive,–,inactive,inactive,–,–,–
COC(=O)C1=CCCN(C)C1,inactive,inactive,inactive,inactive,inactive,–,–,inactive,inactive,–,inactive,inactive,inactive,inactive,inactive,inactive,–,–,–
